Shown are actives, neighbours in structure and some others; about 1.9% of the full set was active somewhere.
Vif inh: blocks HIV Vif function | inhibition, % at 7.49 µM | AID 602346 | 340,000 compounds, 0.35% hits | HEK293T cells, Vif self-association by quenched fluorescence, imaging, 24 h; in the data active = inhibition above about 50%, passing the limit was not always enough; inconclusive = no clear call, values can overlap the other calls; inactive = below about 31%
Bfl-1 A1 inh: inhibitors of the anti-apoptotic protein A1, read as caspase activation; caspase activation, % (test concentration not listed); MEF A1-2A-BIM cells, Caspase-Glo 3/7 luminescence, 3 h; percent of clofoctol response, vehicle zero; 330,000 compounds, 0.066% hits; AID 2462;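 active = over half of replicate activation scores above 10%, or exactly half above 10 with the replicate mean above 10; inconclusive = replicate mean below 10 yet half the replicates above 10; inactive = over half of replicates below 10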
Neddyl block: blocks human cullin neddylation; 360,000 compounds, 0.58% hits; TR-FRET cullin neddylation, biochemical; inhibition, % at 25 µM; P61081+Q13564; in the data active = inhibition above about 36%
INS-1E GSIS act: primary screen for activators of insulin secretion dependent on glucose, INS-1E cells, GLuc reporter luminescence. 370,000 compounds, 0.61% hits. activation, % at 16.6 µM. INS-1E GLuc reporter insulin secretion, 2-3 h;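 active = lowest replicate activation of at least 40%, so every replicate reaches that level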;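 note: 0% = median of neutral control wells and 100% = median of IBMX positive control wells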
dFosB activator: mouse delta FosB homodimer activation; P13346; purified delta FosB, TAMRA-CDK5 oligo fluorescence polarization; percent of positive-control signal above neutral wells; activation, % at 25 µM; 340,000 compounds, 0.99% hits;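 active = mean activation above about 17%, with every replicate also reaching it, limit read from the data, passing the limit was not always enough; inconclusive = only one of the two conditions met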
Target sequence (P13346 whole entry, looked up): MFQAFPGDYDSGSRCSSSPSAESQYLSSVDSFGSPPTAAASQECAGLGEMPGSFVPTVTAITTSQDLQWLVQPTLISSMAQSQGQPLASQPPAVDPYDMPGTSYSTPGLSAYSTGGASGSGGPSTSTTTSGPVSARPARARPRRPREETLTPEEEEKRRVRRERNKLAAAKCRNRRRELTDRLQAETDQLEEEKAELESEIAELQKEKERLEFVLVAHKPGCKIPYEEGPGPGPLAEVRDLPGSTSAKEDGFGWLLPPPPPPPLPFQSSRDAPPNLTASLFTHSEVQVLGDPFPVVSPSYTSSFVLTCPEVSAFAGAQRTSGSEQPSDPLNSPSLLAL
* = called active by the depositor; ? = inconclusive; / = no result given.

SMILES	Vif inh	Bfl-1 A1 inh	Neddyl block	INS-1E GSIS act	dFosB activator
COc1cc(NC(=O)c2ccc(C)cc2C)ccc1NC(=O)c1cc2ccccc2o1	29	15*	/	14	-1
Cc1cc(NC(=O)CSc2nc3c(sc4ccccc43)c(=O)n2CCCN2CCOCC2)n[nH]1	94*	-1	-29	19	-20
Cn1c(=O)[nH]c(=O)c2c1nc(N1CCCCC1)n2C/C=N/NC(=O)c1cc(Br)ccc1O	0	-1	46*	-2	-4
COc1ccc(NC(=O)N2C[C@@H](O)COC[C@@H]3O[C@H](CC(=O)NCc4ccccc4OC)CC[C@H]32)cc1	/	/	/	9	/
CC(C)N1CCc2c(sc(NC(=O)c3ccco3)c2C(N)=O)C1	25	0	25	30	-12
COc1ccccc1OCCOc1ccc(/C=C2/C(=N)N3OC(C)=CC3=NC2=O)cc1OC	5	0	/	287*	-5
CC(=O)c1cccc(N(CC(=O)NC2CCCCC2)C(=O)Cn2nnc(-c3ccccc3)n2)c1	5	0	-8	61*	-7
CCCNC(=O)N1C[C@H](C)[C@H](OC)CN(C)C(=O)c2cc(NC(=O)C3CCC3)ccc2OC[C@H]1C	/	/	/	-2	/
COc1ccc2nc3cc([N+](=O)[O-])ccc3c(NNc3ccc([N+](=O)[O-])cc3)c2c1	67*	/	-20	/	1
CCOc1ncccc1C(=O)OCc1ccccc1	51*	-1	-3	32	-6
COc1ccc(O)c(/C=N/NC(=O)c2c(C)nnn2-c2nonc2N)c1	2	0	2	-5	47*
CCCCN1C(=O)/C(=C/C=C2\Oc3ccccc3N2CC)SC1=S	69*	/	-92	-16	-14
COc1ccc(NC(=O)Cn2nnc(C(=O)NCc3ccco3)c2N)cc1	-10	3	1	-4	4
COc1cccc(NC(=O)C[C@@H]2CC[C@@H]3[C@@H](COc4ccc(NC(=O)C5CCCCC5)cc4C(=O)N3C)O2)c1	/	/	/	6	/
O=C(NC1CCC1)[C@H]1[C@H](CO)[C@H]2Cn3c(ccc(-c4ccccc4)c3=O)[C@H]2N1CC1CC1	/	/	/	-3	/
CCCNC(=O)C[C@@H]1CC[C@H]2[C@@H](COc3ccc(NC(=O)c4ccccc4)cc3C(=O)N2C)O1	/	/	/	-1	/
Cc1cc(C(=O)CSc2nnc(NCc3ccccc3)s2)c(C)n1C	11	-1	-6	/	-5
CCN(CC)CCCN(C(=O)c1ccc(Br)cc1)c1nc(-c2ccc(OC)cc2)cs1	-5	0	-10	3	13
COC(=O)c1cc(Cl)c(NC(=O)c2cc3ccccc3o2)cc1OC	63*	-1	13	/	2
CCS(=O)(=O)N1CC2(C1)[C@H](c1ccccc1)[C@@H](CO)N2Cc1ccc(F)cc1	/	/	/	-2	/
CC(=O)c1cccc(-c2csc3ncnc(Sc4nnnn4C)c23)c1	-20	/	-186	42*	/
C[C@H](CO)N1C[C@H](C)[C@@H](CN(C)Cc2ccccc2)Oc2c(NC(=O)Cc3cn(C)c4ccccc34)cccc2C1=O	/	/	/	-7	/
NC(=O)COC(=O)c1ccccc1Oc1ccccc1	3	1	0	46*	-3
COC(=O)c1sccc1NC(=S)N1CCN(C)CC1	7	1	0	42*	-1
Cc1ccc(NC(=O)CCC(=O)N/N=C/c2ccccc2O)cc1	3	0	22	0	6
SMILES	Vif inh	Bfl-1 A1 inh	Neddyl block	INS-1E GSIS act	dFosB activator
O=C(O)CCC(NC(=O)OCc1ccccc1)C(=O)O (stereo unspecified)	-1	0	4	/	-7
C[C@@H]1CN([C@@H](C)CO)C(=O)c2cc(NC(=O)Nc3ccc(F)cc3)ccc2O[C@@H](C)CCCCO[C@H]1CN(C)S(=O)(=O)c1cn(C)cn1	/	/	/	7	/
C[C@@H]1CN([C@@H](C)CO)C(=O)c2cc(NC(=O)Nc3ccccc3)ccc2O[C@@H](C)CCCCO[C@H]1CN(C)C	/	/	/	6	/
O=C(NCc1cccnc1)NC1(C(F)(F)F)Oc2ccc(Cl)cc2O1 (stereo unspecified)	137*	0	5	/	0
COc1ccc2[nH]c3c(NCc4ccco4)ncnc3c2c1	/	-2	/	/	/
CC(C)Nc1nc(NC(N)=S)nc(NC(C)(C)C)n1	0	0	5	44*	-2
CC1CCN(C(=O)CSc2nc(=O)n3cc(Cl)ccc3n2)CC1	8	0	-5	78*	-9
COc1ccc(C(=O)c2sc3nc(C)cc(-c4cccs4)c3c2N)cc1OC	176*	0	10	8	1
COc1ccc(CNC(=O)C[C@H]2CC[C@H](NC(=O)c3ccc4c(c3)OCO4)[C@H](CO)O2)cc1	/	/	/	-6	/
CCCC(=O)Nc1ccc2c(c1)OC[C@H](C)N(C(=O)CC1CC1)C[C@@H](C)[C@H](OC)CN(C)C2=O	/	/	/	10	/
O=C(C[C@H]1C[C@H]2c3cc(NC(=O)c4ccc5c(c4)OCO5)ccc3O[C@H]2[C@@H](CO)O1)NCc1ccccn1	/	/	/	0	/
CCC(=O)Nc1ccc2c(c1)OC[C@H](C)N(C(=O)NC(C)C)C[C@H](C)[C@@H](OC)CN(C)C2=O	/	/	/	-6	/
O=c1[nH][nH]c2c1C(c1ccc(Cl)c(Cl)c1)OC(CCc1ccccc1)C2 (stereo unspecified)	/	/	-4	56*	/
Cc1ccccc1OCCNc1cc(N2CC(C)NC(C)C2)ccc1[N+](=O)[O-] (stereo unspecified)	15	/	-50	42*	7
CCCCCCCCOC(=O)c1nc(Cl)c(Cl)c(N)c1Cl	12	0	8	60*	0
Cc1c(C)n(Cc2ccc(F)cc2)c2ccc(C(=O)N3CCN(c4ccccn4)CC3)cc12	-4	-2	1	-19	27*
CC1(Cc2cc(Cl)ccc2C(F)(F)F)C(=O)Nc2cc(F)ccc21 (stereo unspecified)	/	/	0	/	/
COc1ccc(C(CNC(=O)c2oc3ccc(OC)cc3c2C)N2CCCC2)cc1 (stereo unspecified)	-13	1	50*	-20	10
COc1ccccc1-n1c(C)cc(/C=C2/C(=N)N3C(=NC2=O)SN=C3S(C)(=O)=O)c1C	4	1	59*	1	-7
CCS(=O)(=O)N1CCC2(CC1)CN(C(=O)Cc1ccccn1)[C@H](CO)c1[nH]c3cc(OC)ccc3c12	/	/	/	-10	/
C[C@H](CO)N1C[C@H](C)[C@@H](CN(C)C(=O)Nc2ccc3c(c2)OCO3)Oc2ccc(NC(=O)Nc3ccccc3)cc2C1=O	/	/	/	-9	/
CN(C)CCCNC(=O)/C(=C\c1ccc(-c2cccc([N+](=O)[O-])c2)o1)NC(=O)c1ccccc1	/	0	-44	-4	15
COc1cc2[nH]c(-c3ccc(C)cc3)cc(=O)c2cc1OC	0	-2	/	57*	-5
CCc1noc(C)c1C(=O)NNC(=O)c1ccc(N(CC)CC)cc1	60*	1	-1	-7	-7

Screens as filed in PubChem.
